# Assay outcomes deposited in PubChem by National Center for Advancing Translational Sciences (NCATS).
# Pf growth 96h – inhibits malaria parasite growth, 96 h. actives 6.9% (n = 320,000). P. falciparum luciferase reporter growth, 96 h. Potency, µM (series often up to 28.7 µM), for inactives: at the top dose activity change, negative = inhibition, most hits filed as inhibitors; note: potency is the fitted concentration of half-maximal effect; % is set by controls: 0 for no effect and ±100 for the full control effect
#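 Parasite growth measured via integrated firefly luciferase reporter in P. falciparum. Infected erythrocytes at 2% hematocrit, 0.05% parasitemia final were treated 96 hours at 37 C under 5% CO2, and luminescence was read.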
# Cycloheximide cs – counter-screen hit for Shiga toxin inhibitors, cycloheximide | cell reporter, cycloheximide protein synthesis inhibition counterscreen | max response, % | actives 12% (n = 300,000) | AID 2314; in the data active = max response mostly above about 13%, no sharp cut-off; inactive = mostly below about 14%; note: read at 38.3 µM for the half of the compounds with a filed dose; 0% is about no effect
# Shiga inhibitor – Shiga toxin inhibition | Vero cells, Shiga toxin protein synthesis inhibition reporter | inhibition, % at 38.7 µM | actives 9.2% (n = 290,000) | AID 2315; in the data active = inhibition mostly above about 28%, no sharp cut-off; inactive = mostly below about 43%; note: 0% is about no effect
# Pf growth 48h – inhibits P. falciparum growth in the first generation, 48 h; P. falciparum luciferase growth in erythrocytes, 48 h; Potency, µM (doses to about 28.7 µM), for inactives: at the top dose activity change, negative = inhibition, actives largely listed as inhibitors; actives 5.9% (n = 310,000); AID 504832; note: potency is the fitted concentration of half-maximal effect; % is set by controls: 0 for no effect and ±100 for the full control effect
#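 Luciferase-expressing parasites in RBCs, 2% Hct / 0.1% parasitemia final; RPMI 1640 + 0.5% Albumax; 37 C, 5% CO2, one generation; luminescence read-out, lower signal = inhibition.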
# * marks the source's active call; other numbers are inactive results; i = inactive; ? = inconclusive; . = no result given; [ ] = another dose, or the depositor's remark. Sampled rows, rich in hits. Any-hit rate of the full collection: about 21%. Unless noted, calls come from the whole dose curve; as a rule, active = well fitted inhibition curve with a large enough effect; inconclusive = small, poorly fitted or top-dose-only effect, or another doubt; inactive = no such curve, though single readings can be large or run the other way.
SMILES,Pf growth 96h,Cycloheximide cs,Shiga inhibitor,Pf growth 48h
CCC(=O)c1ccc(OCC(=O)N2CCN(S(=O)(=O)c3ccc(Cl)s3)CC2)cc1,10.4µM*,.,.,?
Cc1nc2nc(SCC(=O)NCCCN3CCCCC3)nn2c(C)c1Cc1ccccc1,-17.9%,-6.7,-7.9,?
Cc1ccc(-n2c(C)nc3c(cnn3-c3ccccc3Cl)c2=O)cc1C,3.7µM*,3.2,-3.3,.
Cc1n[nH]c(=O)c2c(NC(=O)CSc3nncn3C(C)C)oc(C)c12,14.1%,.,.,-23.1%
CCOc1ccc(NC(=O)c2nsc(Cl)c2Cl)cc1,134.0%,39.9*,94.2*,105.3%
Nc1ncnc(Nc2ccccc2)n1,17.2%,.,.,-1.9%
CC(=O)c1ccc(OCCCC(=O)N2CCN(S(=O)(=O)c3cccs3)CC2)cc1,9.28µM*,0.7,-7.1,?
CC(=O)Oc1cc(OC(C)=O)c2c(=O)c(-c3ccc4c(c3)OCCCO4)c(C)oc2c1,-9.3%,8.3*,16.0,-28.8%
COC(=O)N1C(=O)[C@](c2ccc(OC)cc2)(C(C)C)N1C(=O)OC,2.1%,10.3*,14.0,10.8%
CCC(CC)C(=O)Nc1c(C(=O)N2CCN(c3ccccc3)CC2)oc2ccccc12,-9.2%,-3.1,2.4,10.4µM*
CC(C)(C)OC(=O)N1CCC2(CC1)Oc1ccc(F)cc1C(=O)C21CC(c2cccnc2)=NO1 (stereo not drawn),?,-3.9,-3.3,10.4µM*
CCOCCCNC(=O)CSc1nc2nc(C)c(Cc3ccccc3)c(C)n2n1,4.65µM*,9.0,2.6,1.3%
CC(C)(C)NC(=O)COc1ccc2oc3c(c2c1)CCCC3,?,17.6*,60.3,?
COc1c(Cl)cnn(-c2cccc(C)c2)c1=O,22.1%,10.4,-2.3,-22.9%
CC1(c2ccc(Cl)cc2Cl)NC(=O)N(CC(=O)Nc2ccc3[nH]c(=O)[nH]c3c2)C1=O (stereo not drawn),15.2%,.,.,9.0%
COc1ccc(OC)c(-c2nnc3n2N=C(c2ccccc2OC)CS3)c1,.,16.4,-13.6,.
Cc1ccc(S(=O)(=O)NCc2nc(-c3ccccc3)no2)cc1,30.5%,-1.4,-4.3,-0.6%
CCOc1ccc(NC(=O)CN2C(=O)COc3ccccc32)cc1,-11.7%,14.0,20.4,-9.5%
Cc1cccc(NC(=O)c2ccc([N+](=O)[O-])cc2Cl)n1,?,7.1,-7.9,35.5%
CC(=O)Oc1cc(OC(C)=O)c2c(C)cc(=O)oc2c1,0.0%,-2.1,-5.6,35.8%
CC1=NN(c2ccc(C)c(C)c2)C(=O)/C1=C\C=C\c1ccc([N+](=O)[O-])o1,?,43.6*,88.0*,0.5%
O=C(c1ccc2c(c1)OCO2)N1CCC2(CC1)Oc1ccc(Cl)cc1C(=O)C21CC(c2ccccc2)=NO1 (stereo not drawn),13.1µM*,-4.2,-11.2,11.7µM*
Cc1nc2nc(SCC(=O)NCCCN3CCOCC3)nn2c(C)c1Cc1ccccc1,3.29µM*,0.9,-11.1,?
O=c1c2ccccc2cnn1Cc1n[nH]c(=S)n1-c1ccc(Cl)cc1,7.0%,72.4*,51.9*,-0.7%
CCn1c(=O)cc(OCC(=O)Nc2nc(C)cs2)c2ccccc21,2.08µM*,-1.0,-1.0,6.1%
SMILES,Pf growth 96h,Cycloheximide cs,Shiga inhibitor,Pf growth 48h
CNc1nc(-c2c(C)n(C)c3ccc(OC)cc23)cs1,?,-2.1,-5.9,18.2%[0.00184 µM]
CC(=O)NCC1CCCN(C(=O)c2oc3c(F)cccc3c2C)C1 (stereo not drawn),-7.0%,14.3,25.5,38.3%
c1ccc(NCc2nc(-c3ccccc3)no2)cc1,.,55.7*,155.2*,104.5%
O=C(c1ccc2c(c1)OCO2)N1CCC2(CC1)Oc1ccc(F)cc1C(=O)C21CC(c2ccc(Cl)cc2)=NO1 (stereo not drawn),-3.6%,-3.0,-5.2,-21.7%
COc1nc(N2CCCC2)nc(-n2nnc(C(C)=O)c2C)n1,?,-7.7,-4.7,-4.7%
CCn1c(=O)cc(OCC(=O)Nc2ccc(C)cn2)c2ccccc21,.,-4.2,-7.7,0.3%
O=C(Cc1cccs1)N1CCN(S(=O)(=O)c2ccccc2)CC1,13.1µM*,-6.4,-5.5,13.5%
Cc1ccc(-n2ncc3ccccc3c2=O)cc1Cl,305.7%,38.2*,113.5*,285.2%
CCN(CC)S(=O)(=O)c1ccc(NC(=O)c2ccc(N(C)S(C)(=O)=O)cc2)cc1,8.28µM*,-2.8,-2.6,16.5µM*
CNC(=O)COc1ccc2oc3c(c2c1)CCCC3,24.3%,9.2,19.0,17.4%
COc1ccc(-c2noc(COc3ccc4c(c3)OCO4)n2)cc1,-30.7%,-4.2,7.0,13.2%
Cc1cccc(NC(=O)c2ccc([N+](=O)[O-])s2)n1,8.28µM*,60.6*,61.4*,?
c1ccc(-c2noc(COc3ccc4c(c3)OCO4)n2)cc1,0.8%[5.75 µM],25.7*,54.6*,195.6%
CN(C)S(=O)(=O)c1cccc(CNCC2COc3ccccc3O2)c1 (stereo not drawn),-6.9%,-1.3,-2.9,.
O=C(c1ccccc1)C(O)C(c1ccccc1)N1CCOCC1 (stereo not drawn),32.3%,-5.6,-6.7,-0.2%
CCOc1ccc(NC(=O)CC)cc1,10.2%,-2.6,18.5,21.8%
CCN(CC)C(=O)Cn1cc(S(=O)(=O)CC(=O)Nc2ccc(F)cc2F)c2ccccc21,-14.9%,-1.7,-11.5,22.4%
COc1ccc(NC(=O)C(NC(=O)Cc2cccs2)c2ccc(C)cc2)cc1 (stereo not drawn),21.3%,0.0,-6.9,0.0%
C=CC[C@]12CCc3ccccc3C1N(c1ccc(C(=O)OCC)cc1)C2=O (stereo partly drawn),?,.,.,13.1µM*
OC(c1ccc(F)cc1)C(c1ccccc1)N1CCOCC1 (stereo not drawn),1.85µM*,5.6,-17.9,3.8%
Cc1noc(C)c1COc1ccc(C(=O)OCC(=O)NCCN2C(=O)CSC2=O)cc1,-13.2%,0.8,19.5,-1.3%
Cc1ccc(-c2nn(C)c(=O)c3ccccc23)cc1CNC(=O)NC1CCCCC1,-3.9%,1.3,-12.6,-28.0%
CCC1CCCCN1CCCNC(=O)CSc1nc2nc(C)c(Cc3ccc(C)cc3)c(C)n2n1 (stereo not drawn),30.3%,-5.1,-11.2,?
Cc1nnc(NC(=O)CSc2nnc(CC(=O)Nc3ccccc3C)n2C)s1,-3.8%,-5.9,-3.3,-8.1%
O=C(C[n+]1ccccc1)N/N=C/c1ccc(C(=O)O)cc1,-11.0%,.,.,-6.4%
SMILES,Pf growth 96h,Cycloheximide cs,Shiga inhibitor,Pf growth 48h
COc1ccc(NC(=O)CN(C)C(=O)c2ccc3c(c2)S(=O)(=O)N=C2CCCCCN23)cc1,-13.0%,-2.2,-12.7,17.3%
COc1ccc(Br)c(C(=O)N2CCN(S(=O)(=O)c3cccs3)CC2)c1,24.7%,7.4,-9.3,3.7µM*
Cc1c(C(=O)N2CCN(c3ccccc3)CC2)oc2c(F)cccc12,?,32.3*,45.5,-0.6%
O=C(CSc1n[nH]c(-c2cccs2)n1)N1CCN(S(=O)(=O)c2ccc3ccccc3c2)CC1,5.86µM*,-0.6,-11.6,.
Cc1ccnc(NC(=O)c2ccc([N+](=O)[O-])s2)c1,7.38µM*,59.9*,85.1*,?
O=C(/C=C/c1cccs1)N1CCC2(CC1)Oc1ccc(F)cc1C(=O)C21CC(c2ccccc2)=NO1 (stereo not drawn),9.28µM*,4.5,-1.4,10.4µM*
O=c1c2ccccc2cnn1-c1ccc(Cl)cc1,i,35.5*,93.0*,146.3%
COC(=O)N1C(=O)[C@](c2ccsc2)(C(C)C)N1C(=O)OC,6.7%,19.7*,13.8,37.8%
O=C(CN(Cc1ccco1)Cc1cccs1)N1CCN(S(=O)(=O)c2cccc(F)c2)CC1,?,.,.,13.1µM*
COCCNC(=O)C1CCCN(S(=O)(=O)c2ccc3c(c2)CC(C)N3C(=O)C2CC2)C1 (stereo not drawn),-17.2%,-2.9,-10.0,0.6%
CC(C)OCCCNC(=O)COc1ccc2oc3c(c2c1)CCCC3,4.15µM*,7.3,25.9,-18.8%
COc1cccc(CC(=O)NN2C(=O)NC3(CCCCC3)C2=O)c1,-27.0%,.,.,?
